In PubChem BioAssay (NCI):
Where “and” joins values, the source holds several entries; their conditions need not be identical. Equal values may be shown once. Compounds without any hit were thinned out: in the full panel of roughly 79,000, 15% have a hit. Some compounds were tested as several samples or in several runs, with calls that do not always agree. Calls of active or inactive are those of the source. Rule as the data show it: active = growth inhibition above about 70%; inactive = the rest.

Experiments:
[1] = NCI Yeast Anticancer Drug Screen. Data for the rad50 strain (AID 155);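 also: 0% = growth of vehicle-only cultures of the same strain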; conditions: S. cerevisiae rad50 strain growth inhibition; at 50.0 µM; stronger effect = higher value
Procedure, shortened: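 Vehicle-treated cultures provide the reference for the growth inhibition reported for compound-exposed, repair-deficient yeast.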

[2] = NCI Yeast Anticancer Drug Screen. Data for the mec2-1 strain (AID 157); conditions: S. cerevisiae mec2-1 strain, at 50.0 µM, stronger effect = higher value
Procedure, shortened: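 Using mec2-1 yeast: add compound, measure growth, express inhibition versus vehicle-treated cultures.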

[3] = NCI Yeast Anticancer Drug Screen. Data for the sgs1 mgt1 strain (AID 161);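 also: 0% = growth of cultures given vehicle only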; conditions: S. cerevisiae sgs1 mgt1 strain, at 50.0 µM, stronger effect = higher value
Procedure, shortened: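 Yeast cells carrying a defined DNA-repair defect were exposed to test compounds. Growth inhibition was measured relative to vehicle-treated controls.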

[4] = NCI Yeast Anticancer Drug Screen. Data for the cln2 rad14 strain (AID 165);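 also: 0% = growth equal to vehicle treated cultures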; conditions: S. cerevisiae cln2 rad14 strain, at 50.0 µM, stronger effect = higher value
Procedure, shortened: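 Yeast strain cln2 rad14, bearing defects in cell cycle control and DNA repair, serves as the test system; values reflect growth inhibition compared with vehicle.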

[5] = NCI Yeast Anticancer Drug Screen. Data for the bub3 strain (AID 167); conditions: S. cerevisiae bub3 mutant strain, at 50.0 µM, stronger effect = higher value
Procedure, shortened: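 Mutant yeast screening strain plus compound; vehicle-treated cultures serve as the 0% inhibition reference.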

[6] = NCI Yeast Anticancer Drug Screen. Data for the mlh1 rad18 strain (AID 175); conditions: S. cerevisiae mlh1 rad18 strain growth inhibition; at 50.0 µM; stronger effect = higher value
Procedure, shortened: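 Steps: expose repair-defective yeast to compound; measure growth; express inhibition against vehicle-treated controls.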

Measured: growth inhibition

CC(C)=CCN1CCC2(C)c3cc(O)ccc3CCC2C1 (configuration not stated)
inactive: [1] -9.9% | [2] -8.8% | [3] -0.8% | [4] -31.2% | [5] -6.5% | [6] -2.1%

CCCCCCNCCc1cnc[nH]1
inactive: [1] 12.8% | [2] 3.1% | [3] 15% | [4] 17.5% | [5] 2.75% | [6] -68.7%

COc1ccc(CC(N)c2ccccc2)cc1 (configuration not stated)
inactive: [1] 8.25% | [2] 18.1% | [3] 6.4% | [4] 10.2% | [5] 12.8% | [6] -3.5%

CC1(C)N=C(N)N=C(N)N1c1ccc(CCc2ccc(S(=O)(=O)F)c(Cl)c2)c(Cl)c1
active: [1] 99.2% | [2] 99.7% | [3] 99.8% | [4] 98.7% | [5] 99.2% | [6] 99.7%

N[C@H]1C2C3CC4C5CC(C42)C1(c1ccccc1)C53 (some centres not stated)
inactive: [1] -20.4% | [2] -5.25% | [3] -0.05% | [4] -5.2% | [5] -12% | [6] -6%

CCCN=Cc1ccccc1O.CCCN=Cc1ccccc1O.[Ni]
inactive: [1] 37.5% | [2] 9.4% | [3] 18.6% | [4] -35.9% | [5] 4.85% | [6] 29.8%

N#CS.N=C=S.N=C=S.[Cu+2].[NH2-].[NH2-].[NH2-].[NH2-].c1ccc2ncccc2c1
inactive: [1] -10.4% | [2] -16.6% | [3] -24.2% | [4] 26.2% | [5] -9.6% | [6] -12.5%

c1ccc2c(c1)CN1Cc3ccccc3C2C1
inactive: [1] 6.6% | [2] -12.3% | [3] -13.5% | [4] -13.7% | [5] 2.65% | [6] -6.35%

CC(Cl)C(=O)OC(C)(C)Cl (configuration not stated)
inactive: [1] 19.9% | [2] 25.7% | [3] 11.7% | [4] 11.1% | [5] 17% | [6] 3.05%

Cc1c2n(c3ccccc13)CC1CON(C)C21 (configuration not stated)
inactive: [1] -14.4% | [2] -11.5% | [3] -8.95% | [4] -1.3% | [5] -31.4% | [6] -19.9%

Cc1ccccc1-n1c(CCl)nc2ccc(Br)cc2c1=O
inactive: [1] 18.4% | [2] 2.6% | [3] 12.6% | [4] 6.05% | [5] 1.35% | [6] 27.1%

CCC[As](=O)(O)CC(C)C
inactive: [1] 3.2% | [2] -2.8% | [3] -4.9% | [4] 13.2% | [5] -0.4% | [6] -3.75%

O=C(O)CCC(=O)O
inactive: [1] -8.1% and 5.7% | [2] -16.6% and -2.05% | [3] -22.3% and -6.35% | [4] -41.9% and 13.8% | [5] -28% and -2.05% | [6] -13.1% and 11.2%

CC(C)[C@H](C)/C=C/[C@@H](C)C1CC[C@H]2[C@@]34C=C[C@]5(C[C@@H](O)CC[C@]5(C)[C@H]3CC[C@]12C)OO4 (some centres not stated)
inactive: [1] 11.8% | [2] 19% | [3] -13.2% | [4] 2.15% | [5] -20.4% | [6] -31.6%

CC[C@@]1(O)C(=O)OCc2c1cc1n(c2=O)Cc2c-1nc1ccccc1c2C=Nc1ccc(N[C@@H]2c3cc4c(cc3[C@@H](c3cc(OC)c(O)c(OC)c3)[C@H]3C(=O)OC[C@@H]32)OCO4)cc1
49.7% (inactive) and 82.5% (active): [1]
69.9% (inactive) and 80.4% (active): [3]
50.3% (inactive) and 83.3% (active): [5]
active: [2] 71.6% and 76.7%
46% (inactive) and 81.2% (active): [6]
54% (inactive) and 77.9% (active): [4]

Cc1cc(NC(=O)CCc2ccc(N3C(N)=NC(N)=NC3(C)C)cc2Cl)ccc1S(=O)(=O)F
active: [1] 72.5% | [2] 94.1% | [3] 94.7% | [6] 83.3%
inactive: [4] 4.55% | [5] 54%

CCOC(=O)C(CCc1ccc(N(CCCl)CCCl)cc1)(NC(C)=O)C(=O)OCC
inactive: [1] 1.5% | [2] -32.6% | [3] 8.65% | [4] -4.35% | [5] -16.8% | [6] -39.9%

COc1ccc2c(c1O)CNCC2c1ccc(O)cc1O (configuration not stated)
inactive: [1] 0.6% | [2] -12% | [3] -7.25% | [4] -11.9% | [5] -24.8% | [6] -2%

COC(=O)C(Cl)CCl (configuration not stated)
inactive: [1] 2.45% and 39.4% | [2] 15.3% and 6.15% | [3] -9.05% and 16% | [4] -23.2% and -34.7% | [5] -2.3% and 15.8% | [6] -20.8% and 25.7%

C/C=C/CC1(C(C)C)C(=O)NC(=O)NC1=O
inactive: [1] 8.6% and 18.7% | [2] 11.2% and 8% | [3] -4.2% and 10.8% | [4] 3.8% and 10.6% | [5] -1.25% and 1.2% | [6] -1.65% and 8.4%

CN1C2CCC1CC(OC(=O)C1CCC(C(=O)OC3CC4CCC(C3)N4C)(c3ccccc3)c3ccccc31)C2 (configuration not stated)
inactive: [1] -45% | [2] -23.9% | [3] -35.3% | [4] -29.9% | [5] -34.4% | [6] -36.7%

O=C1NC(=O)C2(CCc3ccc(N(CCCl)CCCl)cc32)N1 (configuration not stated)
inactive: [1] 14.1% | [2] -19.5% | [3] -4.75% | [4] 11.9% | [5] -16.6% | [6] 11.1%

O=[N+]([O-])C1CC/C(=N/O)c2nonc21 (configuration not stated)
inactive: [1] 0.3% | [2] 9.5% | [3] 18.5% | [4] 19.6% | [5] 5.3% | [6] 18.6%

COc1ccc2c3c1OC1C4(OC)CCC5(c6c(O)ccc(O)c64)C(C2)N(C)CCC315 (configuration not stated)
inactive: [1] 5.75% | [2] 4% | [3] 7.2% | [4] 13.3% | [5] -6.4% | [6] 4.15%

CC(C)OP(=O)(CP(=O)(OC(C)C)OC(C)C)OC(C)C.[CH3][Sn]([Br])([Br])[Br]
inactive: [1] -27.4% | [2] -23.6% | [3] -32.5% | [4] 6.7% | [5] -19.1% | [6] -23%

CC([NH-])C[NH-].CC([NH-])C[NH-].[Co].[NH2-].[NH2-] (configuration not stated)
inactive: [1] -10% | [2] -6.5% | [3] 6.15% | [4] -41.2% | [5] 35.2% | [6] 18.4%

O=P(Oc1ccccc1)(Oc1ccccc1)N(CCCl)CCCl
inactive: [1] 0.2% | [2] 9.55% | [3] -8.35% | [4] -11.9% | [5] -19.2% | [6] -37.6%

Cc1ccc(N)c(C)c1
inactive: [1] -2.05% | [2] -5.65% | [3] -1.5% | [4] -3.8% | [5] 3.2% | [6] -13.2%

CCCCOC1OCN(C2CCCCC2)CC1(C)C (configuration not stated)
inactive: [1] 13.5% | [2] 28.1% | [3] 27.5% | [4] 13.7% | [5] 36.8% | [6] 41.8%

COc1ccc([As]=O)cc1[N+](=O)[O-] (configuration not stated)
inactive: [1] 13.2% | [2] 1.15% | [3] 11.1% | [4] 14.2% | [5] -19% | [6] 8.2%

[CH3][Sn]([CH3])([CH3])[O][N+](=O)[O-]
inactive: [1] 25.6% | [2] 2.65% | [3] 44.6% | [4] 2.55% | [5] 48.7% | [6] 18.9%

COC1=CC(=O)OC(CCc2ccccc2)C1 (configuration not stated)
inactive: [1] -2.7% | [2] -5.9% | [3] -1.9% | [4] -14.2% | [5] -9.35% | [6] -4.85%

O=c1[nH]c(O)c(N=Nc2ccc([N+](=O)[O-])cc2[N+](=O)[O-])c(=O)[nH]1
inactive: [1] 14.7% | [2] 15.4% | [3] 22.2% | [4] 14.7% | [5] -11.7% | [6] 7.35%

CN(C(=[Se])[Se]C(=[Se])N(C)C1CCCCC1)C1CCCCC1
inactive: [1] 19.4% | [2] 5% | [3] 8.35% | [4] 18.4% | [5] 0.4% | [6] 12.6%

NNc1c(C(N)=O)c2c(N)ncnc2n1C1OC(CO)C(O)C1O (configuration not stated)
inactive: [1] -0.6% | [2] 37.8% | [3] 4.9% | [4] 10.5% | [5] 4.55% | [6] 19.9%

[CH3][Pb]([CH3])([CH3])[O]C(=O)c1ccc([N+](=O)[O-])cc1
inactive: [1] 28.7% | [2] -41% | [3] 25.1% | [4] 8.8% | [5] 1.15% | [6] 42.2%

Cc1cc2c(C(C)C)c(O)c(O)c(C=O)c2c(O)c1-c1c(C)cc2c(C(C)C)c(O)c(O)c(C=O)c2c1O
inactive: [1] 47.7% and 59.2% | [3] 41.1% and 46.5% | [4] 47.6% and 67.5% | [5] 49.1% and 43.6% | [6] 60.2% and -27%
52.6% (inactive) and 71.2% (active): [2]
